In PubChem BioAssay AID493165 (National Center for Advancing Translational Sciences (NCATS), 2011):
Values without a mark were called inactive. Active and inactive are the calls of the source. Calls follow the shape of the dose curve; as a rule, active = well fitted curve in the direction sought with a large enough effect; inactive = no such curve, though single readings can be large or run the other way.

Assay: Retest of LOPAC molecules that induce DNA re-replication in SW480 adenocarcinoma cells.
Settings: Hoechst DNA content imaging, 48 h; series mostly up to 45.1 µM; activity, positive = re-replication: at the top concentration
Excerpt: NIH Molecular Libraries Probe Production Network [MLPCN] NIH Chemical Genomics Center [NCGC] MLPCN Grant: Fast Track K99 CA136555 Assay Provider: Melvin DePamphilis, NICHD, NIH Assay Overview Eukaryotic cells normally restrict genome duplication to once per cell division. When this process is aberrant, DNA re-replication occurs when cells reinitiate DNA replication before the first round of replication is complete. DNA re-replication induces the DNA damage response, arrests cell proliferation, and triggers apoptosis. The cell cycle components cyclin A, Cdt-1, Cdc6 and geminin are critical regulators of this process and their misregulation results in DNA re-replication in normal and cancer cells. To identify compounds that induce re-replication in normal cells, an image-based assay was used to measure DNA content of nuclei, as detected by the fluorescent DNA binding dye, Hoechst. Cell nuclei were imaged by a fluorescence scanning plate imager and compounds that induce DNA re-replication were identified by the increase of nuclei with elevated fluorescence intensity.
Assay Protocol Summary For screening, 250 cells in 5 uL/well were dispensed into black clear 1536-well plates (Aurora) using a solenoid-based dispenser. Following transfer of 23 nL compound or DMSO vehicle by a pin tool, the plates were incubated 48 hr at 37 C and 5% CO2. After addition of 1 uL/well Hoescht stain, the plates were incubated 40 min at 37 C, 5% CO2 and total intensity of fluorescent objects (nuclei) were enumerated by an Acumen Explorer Ex3 (TTP LabTech) fluorescence scanning plate imager (405 nm excitation, 500-530 nm emission). Keywords: NIH Roadmap, MLPCN, MLI, MLSMR, qHTS, NCGC, DNA replication, cancer

Row | Compound | Potency | activity, positive = re-replication
1 | CC(=O)O[C@H]1C(=O)[C@@]2(C)C([C@H](OC(=O)c3ccccc3)[C@]3(O)C[C@H](OC(=O)[C@H](O)[C@@H](NC(=O)c4ccccc4)c4ccccc4)C(C)=C1C3(C)C)[C@]1(OC(C)=O)CO[C@@H]1C[C@@H]2O (stereo not given in full) | 169 nM (active) | 
2 | COc1cc2c(cc1O)CC[C@@H]1[C@@H]2CC[C@]2(C)[C@@H](O)CC[C@@H]12 | 6730 nM (active) | 
3 | C[C@@H](Oc1ccc(Oc2cnc3ccc(Cl)cc3n2)cc1)C(=O)O |  | -22.5%
4 | CCCCCCN(CCCCCC)C(=O)Cc1c(-c2ccc(F)cc2)[nH]c2ccccc12 |  | -26.7%
5 | O=c1cc(-c2ccccc2)[nH]c2nc(Cl)ccc12 | 1690 nM (active) | 
